Assay outcomes as filed in PubChem.
The list is not random: actives were taken first. Their share in the collection is about 3.4%.
OTUD3 block: inhibitors of human OTUD3 deubiquitinase; inhibition, % at 25 µM; purified OTUD3, Ub-rhodamine fluorescence, 2 h; 47,000 tested, 0.7% active
Target sequence (Q5T2D3 whole entry, looked up): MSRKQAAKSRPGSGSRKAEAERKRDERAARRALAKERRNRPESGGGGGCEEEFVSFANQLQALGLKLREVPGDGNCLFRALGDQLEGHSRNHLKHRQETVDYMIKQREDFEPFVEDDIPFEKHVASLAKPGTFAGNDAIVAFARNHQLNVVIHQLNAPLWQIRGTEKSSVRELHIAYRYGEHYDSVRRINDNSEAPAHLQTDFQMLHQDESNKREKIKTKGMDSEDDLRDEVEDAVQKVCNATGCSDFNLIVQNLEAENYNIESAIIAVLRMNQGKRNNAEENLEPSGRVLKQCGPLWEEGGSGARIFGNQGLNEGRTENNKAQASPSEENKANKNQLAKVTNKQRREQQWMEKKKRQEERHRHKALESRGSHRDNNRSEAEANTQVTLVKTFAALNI
USP28 inh: human USP28 deubiquitinase inhibition; Q96RU2; purified USP28, Ub-rhodamine cleavage fluorescence, 30 min; inhibition, % at 25 µM; 47,000 tested, 3% active; AID 1645857
Starred values were filed as active, the others as inactive. No stated cut-off is given here; in the data, active means inhibition above about 30%; inactive means the rest.

`O=S(=O)(C1CC1)N1CCC(Oc2cc(N3CCCC3)ncn2)C1` (stereo unspecified) gave OTUD3 block 0 and USP28 inh 0.
Screening CC(C)C(=O)Nc1ccc(N2CCN(Cc3ccc(F)cc3)C2=O)nc1 returned OTUD3 block 11 and USP28 inh 23.
O=C(NCCc1cccnc1)c1nc2c(s1)CCCN2C(=O)C1CC1 was read as OTUD3 block 18 and USP28 inh 21.
`COc1cccc(-n2ccc(=O)c(-c3nc(-c4cccc(C)c4)no3)n2)c1` gave OTUD3 block 2 and USP28 inh 1.
Cc1noc([C@@H]2C[C@H](NC(=O)Nc3cccc(C#N)c3)CN2C)n1 was read as OTUD3 block -7 and USP28 inh -11.
Cc1cc(C)n2ncc(C(=O)NCC(F)(F)F)c2n1 was read as OTUD3 block -3 and USP28 inh -3.
For CNC(=O)c1cc2nc(N(C)C)n(-c3ccc(OC)cc3)c2s1 the results were OTUD3 block 12 and USP28 inh 20.
Screening CCn1c(-c2cc(NC(=O)C3CCCO3)n[nH]2)cc2c(OC)cccc21 (stereo unspecified) returned OTUD3 block -8 and USP28 inh 1.
CC(C)(C)n1ncc2c(=O)n(Cc3cccc([N+](=O)[O-])c3)cnc21 was read as OTUD3 block 2 and USP28 inh 79*.
`O=C(CN1C(=O)CC(c2ccccc2)Sc2ccccc21)Nc1cccc(C(F)(F)F)c1` (stereo unspecified) gave OTUD3 block 6 and USP28 inh 3.
Cc1nn(-c2ccccc2)c(C)c1C(=O)OCC(=O)N(C)c1ccccc1 was read as OTUD3 block 13 and USP28 inh 8.
For Clc1ccc2c(Nc3ccc4c(c3)OCO4)ccnc2c1 the results were OTUD3 block 10 and USP28 inh 43*.
For CCn1nc(C)c(CNC(=O)c2nc(-c3cccc4[nH]ccc34)no2)c1C the results were OTUD3 block -15 and USP28 inh -6.
For O=C(Nc1ccc(F)cc1F)c1cccc(S(=O)(=O)N2CCCCC2)c1 the results were OTUD3 block -6 and USP28 inh -14.
Screening CC12c3ccc4c(c3C(=O)c3occ(c31)C(=O)CC2O)CCC4=O (stereo unspecified) returned OTUD3 block 25 and USP28 inh 54*.
For Cc1cc2c(cc1CCc1cc3c(cc1C)OCO3)OCO2 the results were OTUD3 block 0 and USP28 inh -2.
C/C=C1/C2=CCCN3C(=O)O[C@H]([C@H]1O)[C@H]23 was read as OTUD3 block 1 and USP28 inh 69*.
For CN1CCC(N(C)S(=O)(=O)c2ccc(NC(=O)c3cccc(OCc4ccccc4)c3)cc2)CC1 the results were OTUD3 block -18 and USP28 inh 52*.
`CC(C)(C)n1ncc2c(=O)n(CC(=O)Nc3cccc([N+](=O)[O-])c3)cnc21` gave OTUD3 block 12 and USP28 inh 3.
`O=C(Nc1cccc(F)c1)Nc1cccc(-c2nnc(-c3ccccc3)o2)c1` gave OTUD3 block 22 and USP28 inh 72*.
c1cnc(-c2n[nH]c(C3CCN(C4CCNC4)CC3)n2)cn1 (stereo unspecified) was read as OTUD3 block 3 and USP28 inh 51*.
Screening CCOc1ccc2c(c1)c(=O)c(C(=O)c1ccc(C)cc1)cn2CC(=O)Nc1ccc(OC)c(OC)c1 returned OTUD3 block 36* and USP28 inh 40*.
Screening COc1ccc(CNC(=O)c2cc(C3CC3)nc3c2cnn3C(C)C)cc1 returned OTUD3 block -17 and USP28 inh 18.
For CC(C)n1ncc2c(C(=O)NCCc3cccc(Cl)c3)cc(C3CC3)nc21 the results were OTUD3 block -2 and USP28 inh 37*.
Screening COc1ccccc1NS(=O)(=O)c1cc([N+](=O)[O-])ccc1NCC1COc2ccccc2O1 (stereo unspecified) returned OTUD3 block 4 and USP28 inh 12.
COc1cc(C(=O)Nc2ccc(-c3csc(C)n3)cc2)cc(OC)c1OC was read as OTUD3 block -8 and USP28 inh 78*.
For COc1ccc(N2CCCS2(=O)=O)cc1NC(=O)c1ccccc1OC the results were OTUD3 block -2 and USP28 inh 35*.
CC1Cc2ccccc2N1S(=O)(=O)c1nnc(NC(=O)C23CC4CC(CC(C4)C2)C3)s1 (stereo unspecified) was read as OTUD3 block -12 and USP28 inh -12.
Screening O=c1cc(CN2CCc3ccccc3C2)nc2nc(NCc3ccc(Cl)cc3)[nH]n12 returned OTUD3 block 18 and USP28 inh 30*.
CCCCCCCC/C=C\CCCCCCCc1cc(O)cc(O)c1C(=O)O was read as OTUD3 block 6 and USP28 inh 0.
`COc1ccc(C)cc1NC(=O)CN1C(=O)C2CCCC2=Nc2ccccc21` (stereo unspecified) gave OTUD3 block 35* and USP28 inh 22.
COc1ccc(/C=C/C(=O)N2CCCc3ccccc32)cc1OC was read as OTUD3 block 3 and USP28 inh 22.
Screening CCc1cc2c3c([nH]c2cc1S(=O)(=O)NCc1cccc(OC)c1)CCCC3=O returned OTUD3 block 0 and USP28 inh 16.
`O=C(Nc1ccc(N2CCOCC2)cc1)C(Cc1ccccc1)NS(=O)(=O)c1ccc2c(c1)OCCO2` (stereo unspecified) gave OTUD3 block -5 and USP28 inh 37*.
For CC(C)c1nc2c(NC(=O)Cc3ccccc3F)cccn2n1 the results were OTUD3 block 16 and USP28 inh 11.
Screening COc1ccc(S(=O)(=O)N2CCc3ccccc32)cc1C(=O)Nc1ccc2[nH]c(=O)[nH]c2c1 returned OTUD3 block -4 and USP28 inh 37*.
CC1(C)Cc2nc(-c3ccccc3)nc(SCC(=O)Nc3ccccc3)c2CO1 was read as OTUD3 block 0 and USP28 inh -5.
COc1ccc(-c2nc(NC(=O)Cc3ccccc3OC)sc2C)cc1 was read as OTUD3 block 8 and USP28 inh 10.
For O=S(=O)(Nc1cnc(N2CCCC2)nc1)c1ccc(C(F)(F)F)cc1 the results were OTUD3 block -3 and USP28 inh 6.
`Cc1nc(-c2ccccc2)sc1C(=O)Nc1ccc2cc[nH]c2c1` gave OTUD3 block -5 and USP28 inh -9.
N#Cc1cc([N+](=O)[O-])ccc1NC(=O)COC(=O)CCCc1c[nH]c2ccccc12 was read as OTUD3 block 4 and USP28 inh 3.
`Cn1c(CCN2CCN(c3ccc(F)cc3)CC2)nc2cc(NC(=O)c3ccc(Cl)cc3)ccc21` gave OTUD3 block -3 and USP28 inh 24.
Screening CC(C)CC[C@H]1O[C@@H](CC(=O)O)Cc2cc3c(c(O)c21)C(=O)c1sc(=O)n(C)c1C3=O returned OTUD3 block 70* and USP28 inh 77*.
Cc1ccc(Cn2nnc3c(=O)[nH]c(C4CCN(C(=O)c5c(F)cccc5F)CC4)nc32)cc1 was read as OTUD3 block 2 and USP28 inh 3.
COc1ccccc1C(=O)Nc1ccc(Cc2ccncc2)cc1 was read as OTUD3 block 12 and USP28 inh 35*.
Screening O=C(CCCCCn1c(=O)[nH]c2ccccc2c1=O)NCCc1ccc(Cl)cc1 returned OTUD3 block 8 and USP28 inh 8.
Cc1ccc(NC(=O)Nc2ccc(C)n(CC(=O)Nc3cccc(C)c3)c2=O)cc1 was read as OTUD3 block 0 and USP28 inh 19.
